Reference: PubChem BioAssay (NCI)
This is part of a sample that, as a whole, favours compounds with a hit. Of some 83,000 tested, about 20% had one in any assay.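 Cells were grown in 96-well plates and exposed to the test compound at a single concentration for 48 hours; results are reported as percent growth, with values below 10 considered active.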 Calls of active or inactive are those of the source.

Tested on: A549/ATCC NSCLC
Test: NCI-60 one-dose screen, 48 h (100 = growth as untreated, 0 = no growth, -100 = all killed)
Conditions: 10 µM unless noted

Structure (SMILES)	growth
Cc1ccc2nc(NC(=O)CSc3nc(-c4ccccc4)c(C#N)c4nnnn34)sc2c1	104% (inactive)
N=C(N)c1ccc(-c2ccc(-c3cc(Cl)cc(Cl)c3)s2)nc1	0.133% (active)
COc1ccc(Oc2nc(Nc3ccc(N4CCOCC4)cc3)ncc2NC(=O)Nc2cc(OC)cc(OC)c2)cc1	2.22% (active)
CCCCNc1cc(-c2cn[nH]c2-c2cc(C)cc(OC)c2)nc(-c2cccnc2)n1	94.3% (inactive)

Tested on: 786-0 renal
Test: as above
Conditions: 10 µM unless noted

Structure (SMILES)	growth
N#CSc1c[nH]c2cccc(/C=C/C(=O)/C=C(O)/C=C/c3cccc4[nH]cc(SC#N)c34)c12	-60.3% (active)
COCCn1cc(-c2csc(-c3c[nH]c4ccc(Br)cc34)n2)c2cccnc21	-4.75% (active)
N#CC1CCc2c(c(-c3ccc4nc(N)sc4c3)nc3ccc4[nH]ncc4c23)C1 (stereo unspecified)	49.3% (inactive)
NS(=O)(=O)c1ccc(-c2cc(-c3nnc(SCC(=O)Nc4ccc(C(=O)/C=C/c5ccc(Cl)cc5)cc4)n3-c3ccccc3)c3ccccc3n2)cc1	73.4% (inactive)
O=C(Nc1cc(Cl)ccc1O)c1cccc(Nc2ccnc(C(F)(F)F)c2)c1	49.3% (inactive)
CC/C(Cc1ccccc1)=C(\c1ccc(OCCCN(C)C)cc1)c1ccc(OC(=O)NCc2ccccc2)cc1	62% (inactive)
Clc1c(Cl)[n+](Cc2ccc3ccccc3c2)cn1Cc1ccc2ccccc2c1	-8.06% (active)
CSC(SC)=C(C#N)c1nc2ccccc2s1	61.8% (inactive)
O=C(CN1CCCCCC1)Nc1nc2ccc(NCc3ccc(Cl)cc3)cc2s1	104% (inactive)
CCC1S/C(=N\N=C(\C)c2cc3cc(Cl)ccc3o2)N(c2ccccc2)C1=O (stereo unspecified)	85.8% (inactive)
Cc1ccc(C)c(/C=C2\CN(C(=O)OC(C)(C)C)C/C(=C\c3cc(C)ccc3C)C2=O)c1	74.5% (inactive)
COc1ccc(-c2n[nH]c(=O)c3nc(NC(=S)Nc4ccc(Oc5ccccc5)cc4)sc23)cc1	102% (inactive)
O=C1/C(=C\c2ccccn2)c2ccccc2N1c1c(Cl)cccc1Cl	-81.4% (active)
Cc1ncc(C(=O)Nc2ccc(CN3CCN(C)CC3)c(C(F)(F)F)c2)cc1C#Cc1cnc(N)c2ncccc12	-71.4% (active)
CNC(=O)c1cc(Oc2ccc3c(c2)sc2nc(-c4ccc(OC)cc4)cn23)ccn1	29.3% (inactive)
O=C1Nc2c(C(=O)O)cccc2/C1=N/c1n[nH]c(=S)s1	91.3% (inactive)

Structure (SMILES)	growth
COC(=O)c1ccc(NC(=O)Nc2ccc(C(=O)OC)cc2)cc1	105% (inactive)
COc1ccc(/C=C/C(c2cc(OC)c(OC)c(OC)c2)n2ccnc2)cc1O (stereo unspecified)	34% (inactive)
Cc1nc2sc(C(=O)Nc3cccc(Br)c3C)c(N)c2cc1C(O)c1ccccc1 (stereo unspecified)	15.5% (inactive)
C=C1C(=O)O[C@H]2[C@H]1CC/C(COC(=O)/C=C/C(=O)OC/C1=C/CC[C@@]3(C)O[C@H]3[C@H]3OC(=O)C(=C)[C@@H]3CC1)=C\CC[C@@]1(C)O[C@@H]21	5.31% (active)
COc1ccc(-c2ccc(-c3ccc(C(=N)N)nc3)s2)cc1Cl	-89.7% (active)
COc1cc(/C=N/Nc2ccc(Br)cc2)cc(OC)c1OC	77.8% (inactive)
C#CCOc1cccc(-c2ncnc3cc(NC(=O)C=C)ccc23)c1	29.9% (inactive)
O=c1ccc(=O)n(-c2nc(-c3ccc([N+](=O)[O-])cc3)cs2)[nH]1	81.3% (inactive)
CCCCCCCCCCCCCCCCCC1=NC(C)(C)CN1CC(C)O (stereo unspecified)	83.9% (inactive)
CC1=C(C(=O)Nc2nc(-c3ccc(Cl)cc3)cs2)[C@H](c2ccc(O)cc2)NC(=O)N1	97.8% (inactive)
O=C(Cn1nnc2ccccc21)N/N=C/c1c[nH]c2ccccc12	58% (inactive)
Cn1c(=O)c2[nH]c(SCC(=O)Nc3ccc(C(=O)/C=C/c4ccccc4Cl)cc3)nc2n(C)c1=O	88.3% (inactive)
O=c1nc(-c2ccccc2)c2cc(-c3ccc(C(F)(F)F)nc3)ccc2[nH]1	100% (inactive)
CN(C)S(=O)(=O)Oc1ccc(-c2sc3cc(OS(=O)(=O)N(C)C)ccc3c2C(=O)c2ccc(OCCN3CCCCC3)cc2)cc1	21.5% (inactive)
O=S(=O)(NCCCNc1nccc(-c2c(-c3cccc(F)c3)nc3occn23)n1)c1ccc(F)cc1	66% (inactive)
Cc1ccc(-c2nc(N3CCNCC3)c3oc(-c4ccc(C)cc4)nc3n2)cc1	-92.2% (active)
